Bioassay records (PubChem)
Most compounds without a hit are left out; they make up all but 21% or so of the library.
Gal4-VP16 FLuc = counter-screen for ROR gamma inhibitors: Gal4-VP16 reporter | Drosophila S2 Gal4-VP16 UAS-luciferase, luminescence, 20 h | Potency, µM (series often up to 53.6 µM), for the others: at the highest dose activity, negative = inhibition, most hits filed as inhibitors | actives 3.5% (n = 310,000) | AID 2546;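 note: Gal4-VP16 expression switched on by copper sulfate through the metallothionein promoter; potency is the fitted concentration of half-maximal effect; nearly all actives have a fitted effect of over 50% in size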
DT40 TDP1 no CPT = qHTS for Inhibitors of human tyrosyl-DNA phosphodiesterase 1 (TDP1): qHTS in cells in absence of CPT; DT40 Tdp1-/- hTDP1 cells, no CPT, ATP luminescence, 48 h; Potency, µM (top dose mostly 46.2 µM), inactives show at the highest dose activity change, negative = growth inhibition, usual class: inhibitors; actives 15% (n = 420,000); note: potency is the fitted concentration of half-maximal effect; nearly all actives have a fitted effect of over 55% in size
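Seeded 400 DT40-hTDP1 cells/well (vehicle DMSO, no 20 nM CPT); pinned compounds; ≥48 hr at 37 °C; CellTiter-Glo luminescence as viability measure.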
TDP1 cell CPT = DT40-hTDP1 cell growth loss with CPT; chicken DT40 Tdp1-/-;hTDP1 cells + 20 nM CPT, ATP luminescence, 48 h; Potency, µM (top dose mostly 46.2 µM), for the others: at the top dose activity change, negative = growth inhibition, most hits filed as inhibitors; actives 12% (n = 420,000); AID 686979; note: potency is the fitted concentration of half-maximal effect; nearly all actives have a fitted effect of over 55% in size
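Chicken DT40 Tdp1-/- cells complemented with human TDP1, 400 cells/well, exposed to compounds plus 20 nM camptothecin for at least 48 h at 37 C; viability read as ATP content by CellTiter-Glo luminescence.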
ELG1 repair inh = ELG1-dependent DNA repair inhibition; HEK293T ELG1-luciferase reporter, luminescence, 16 h; DNA damage induced by 5-fluorouridine; actives 2.3% (n = 330,000); AID 504467; Potency, µM (titrated, usually from 46.1 µM), inactives show at the highest dose activity change, negative = inhibition, most hits filed as inhibitors; note: potency is the fitted concentration of half-maximal effect; nearly all actives have a fitted effect of over 55% in size
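Cells (2,000 per well) received 5-fluorouridine plus test compound or DMSO and were incubated 16 hr at 37 °C, 5% CO2. Luciferase activity was read by luminescence 30 min after ONE-Glo addition; signal suppression marked inhibition of damage-induced ELG1 function.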
RORg inh = blocks mouse ROR gamma transcriptional activity; Drosophila S2 Gal4-RORgamma UAS-luciferase reporter, 20 h; Potency, µM (highest dose often 53.6 µM), without a hit: top-dose activity change, negative = inhibition, usual class: inhibitors; actives 5.4% (n = 310,000); note: potency is the fitted concentration of half-maximal effect; nearly all actives have a fitted effect of over 60% in size
Target sequence (P51450 whole entry, looked up, the tested form may be a part): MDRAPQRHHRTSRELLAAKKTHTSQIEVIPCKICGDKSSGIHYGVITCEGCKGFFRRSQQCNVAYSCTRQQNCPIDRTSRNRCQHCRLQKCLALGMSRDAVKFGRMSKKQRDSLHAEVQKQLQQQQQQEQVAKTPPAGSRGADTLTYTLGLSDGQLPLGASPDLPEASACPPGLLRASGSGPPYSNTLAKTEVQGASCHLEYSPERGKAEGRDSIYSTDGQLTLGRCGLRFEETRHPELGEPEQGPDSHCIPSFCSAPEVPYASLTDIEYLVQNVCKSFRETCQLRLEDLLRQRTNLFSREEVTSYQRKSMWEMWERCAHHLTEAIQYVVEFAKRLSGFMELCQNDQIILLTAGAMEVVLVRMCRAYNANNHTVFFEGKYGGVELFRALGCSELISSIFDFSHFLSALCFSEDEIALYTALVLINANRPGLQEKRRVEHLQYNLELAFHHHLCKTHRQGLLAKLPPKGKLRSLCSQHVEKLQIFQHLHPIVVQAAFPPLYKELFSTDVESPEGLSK
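Luciferase reporter read in Schneider cells carrying Gal4-RORγ (mouse) and UAS-Photinus luciferase; cells given compound 1 h before 700 uM copper sulfate induction, then incubated 20 h at ambient temperature.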
IL1B secr inh = blocks inflammasome-driven IL-1 beta release; THP-1 LPS/ATP IL-1B secretion, AlphaLISA, 16 h; stronger effect = lower value; activity change, % at 57.5 µM; actives 4.7% (n = 360,000); in the data active = activity change below about -50%; inconclusive = mostly about -30% to -49%
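Secreted IL-1B measured by AlphaLISA bead assay after 16 h compound exposure of THP-1 cells; compounds (final up to 57.5 uM) added 1 h before LPS (250 ng/mL) and ATP (1.25 mM) stimulation; lower signal means less secretion.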
* = called active by the depositor; ? = inconclusive; . = no result shown. Unless noted, calls come from the whole dose curve; as a rule, active = well fitted curve in the direction sought with a large enough effect; inconclusive = small, poorly fitted or top-dose-only effect, or another doubt; inactive = no such curve, though single readings can be large; an effect the other way counts as inactive or inconclusive. % is set by controls: 0 for no effect and ±100 for the full control effect.

SMILES	Gal4-VP16 FLuc	DT40 TDP1 no CPT	TDP1 cell CPT	ELG1 repair inh	RORg inh	IL1B secr inh
CC1=CC(C)(C)N(C(=O)CCl)c2ccccc21	-4%	-56%	?	18%	1%	-15
CCN(CC)C(=O)c1ccc(-c2nnc(Nc3ccc(C(=O)NC)cc3)c3ccccc23)cc1	-2%	?	15µM*	?	-5%	-25
COc1ccc2[nH]cc(CCNc3nc(-c4cccc(C#N)c4)nc4ccccc34)c2c1	-15%	?	?	.	?	.
O=S(=O)(Nc1ccc(C(F)(F)F)cc1)c1cnc[nH]1	-2%	23µM*	18µM*	1%	41%	12
Fc1ccc(C2C3=C(Nc4ncnn42)c2ccccc2OC3c2ccncc2)cc1 (stereo unspecified)	0%	?	0%	?	-19%	-55*
O=C(NCc1ccc(F)cc1)c1ccc2c(Cl)c3c(nc2c1)CCCC3	.	16µM*	?	.	.	.
CC(C)Sc1nc2c(c(=O)n(C)c(=O)n2C)n1Cc1ccc(Cl)cc1	-6%	?	?	?	-18%	3
O=C(O)CSCC(=O)N1CCN(c2cc(C(F)(F)F)nc3ccccc23)CC1	-1%	-23%	12%	-2%	-9%	24
O=c1[nH]c2cc(Cl)c(Br)cc2o1	.	-15%	6%	.	.	32
COc1ccc(O)c(-c2cc(-c3cccc(Br)c3)n[nH]2)c1	?	16µM*	?	?	?	-6
C[C@@H]1Cn2cnc(C(=O)NCC(=O)OC(C)(C)C)c2C(=O)N1	.	-17%	4%	.	.	-6
CC(C)[C@H](NC(=O)c1cccc(S(=O)(=O)N2CCOCC2)c1)C(=O)Nc1nc2ccccc2s1	1%	?	?	?	?	-54*
CCOc1ccc(S(=O)(=O)NCc2ccccn2)c(C)c1C	-18%	-18%	23µM*	-17%	-39%	48
CCCCC(Sc1ccc2nnc(-c3ccccn3)n2n1)C(=O)O (stereo unspecified)	.	-1%	17%	.	.	.
COc1ccc(C(=O)Nc2ccccc2C(=O)N/N=C/c2ccncc2)cc1OC	5.6µM*	16µM*	16µM*	?	3.5µM*	-20
CC(=O)c1c(C)[nH]c(C(=O)COc2cc(C)ccc2C(C)C)c1C	-2%	4.6µM*	8.2µM*	?	14%	39
CC(C)(C)c1nnc2sc(SCC(=O)N3CCCCC3)nn2c1=O	.	?	?	15%	.	-92*
COc1ccc(/C=C2/N=C3CCCCCN3C2=O)cc1OC	?	29µM*	?	?	32%	-4
Cc1cc(C(=O)N2CCN(S(=O)(=O)c3ccccc3F)CC2)c(C)o1	7%	?	?	-7%	13µM*	1
COc1ccc(CC(N)c2csc(NC(=O)c3cccc(OC(F)(F)F)c3)n2)cc1 (stereo unspecified)	.	12µM*	15µM*	.	.	-60*
COc1c(Cl)ccc(Cl)c1C(=O)O	4%	-12%	-1%	.	4%	.
Cc1c(Cl)c([N+](=O)[O-])nn1Cc1ccc(C(=O)Nc2ccc(Cl)cn2)o1	4%	?	-48%	?	?	-11
Cc1ccc(-c2nnc(SCc3nc4ccccc4[nH]3)n2Cc2ccco2)cc1	?	?	?	?	11µM*	-11
